Ins promoter up: MIN6 insulin promoter up-regulation | MIN6 insulin promoter-GFP reporter, high-content imaging; hits give high values | z-score at 5 µM | 190,000 compounds, 0.3% hits;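 active = z-score above 3 at 5 µM with at least 500 cells counted in the well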
INS promoter inh: TRM-6 insulin promoter activity inhibition; inhibition, % at 2 µM; TRM-6 cells (human fetal islet line), insulin promoter-eGFP reporter, imaging; reporter expression induced with tamoxifen; AID 1273; 130,000 compounds, 0.9% hits;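 active = inhibition above the mean plus 3 SD, with well images judged a real hit on visual review, cut at about 60% in these data, passing the limit was not always enough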
S1P4 antag: blocks the human S1P4 receptor; O95977; S1P4-expressing cells, antagonist mode, reporter read-out; inhibition, % at 4.98 µM; 220,000 compounds, 0.26% hits; AID 1510; in the data active = inhibition above about 29%
Target sequence (O95977 whole entry, looked up): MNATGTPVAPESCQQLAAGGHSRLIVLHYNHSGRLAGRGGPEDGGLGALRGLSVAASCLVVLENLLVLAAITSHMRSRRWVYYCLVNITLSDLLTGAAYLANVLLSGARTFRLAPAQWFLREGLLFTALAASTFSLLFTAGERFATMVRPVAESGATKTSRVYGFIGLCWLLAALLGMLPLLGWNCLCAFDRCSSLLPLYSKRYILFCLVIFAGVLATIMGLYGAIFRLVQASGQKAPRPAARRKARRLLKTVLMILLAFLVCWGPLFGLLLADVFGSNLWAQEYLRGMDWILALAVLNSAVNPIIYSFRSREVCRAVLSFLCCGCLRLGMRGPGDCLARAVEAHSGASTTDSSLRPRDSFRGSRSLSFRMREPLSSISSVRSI
S1P3 antagonist: blocks the human S1P3 receptor; CHO S1P3 NFAT-BLA reporter, FRET fluorescence, antagonist mode; 170,000 compounds, 0.27% hits; AID 485; inhibition, % at 4.98 µM; Q99500;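 active = inhibition above the plate cutoff, the mean inhibition of test wells on that plate plus 3 SD, cut at about 28% in these data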;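 note: cells challenged with S1P at its EC80 of 0.8 µM; blue over green emission ratio from cleaved BLA substrate after 4 h stimulation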
S1P4 ag: agonists of human S1P4 receptor | AID 1509 | 220,000 compounds, 0.35% hits | S1P4-expressing cell line, agonist reporter assay | activation, % at 4.98 µM | O95977; in the data active = activation above about 11%
Hsp70 activator: transcriptional activators of Hsp70 | activation, % at 10 µM | 200,000 compounds, 0.04% hits | HeLa Hsp70 promoter luciferase reporter, luminescence; scaled: vehicle 0, proteasome-inhibitor control 100%;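 active = activation above the mean across all tested compounds plus 3 SD, cutoff set per campaign, cut at about 5.5% in these data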
S1P4 ag conf: confirmation of human S1P4 receptor agonists | activation, % at 4.98 µM | AID 1523 | S1P4 agonist cell-based reporter assay | 740 compounds, 7% hits | shares compounds with S1P4 ag; in the data active = activation above about 12%
S1P1 agonist: human S1P1 agonism as S1P4 agonist counter-screen; shares compounds with S1P4 ag; S1P1 agonist cell-based assay, activation; activation, % at 4.98 µM; 740 compounds, 4% hits; AID 1563; in the data active = activation above about 21%
Each line names hits and unclear results; the compound was inactive in the other large screens (follow-up assays come after a bar, where shown). Sampled rows, rich in hits. Any-hit rate of the full collection: about 1.5%.

COCCSc1nc(N)c(NC(=O)c2ccc(OC)cc2)c(=O)[nH]1	S1P4 ag 12 (no result: INS promoter inh) | S1P4 ag conf inactive | S1P1 agonist inactive
COc1cccc(-n2nc(C(C)=O)c(C#N)c2-c2ccco2)c1	S1P4 ag 38 | S1P4 ag conf inactive | S1P1 agonist inactive
CC(=O)Nc1nc(SCc2ccc(Cl)cc2Cl)n[nH]1	S1P4 ag 12 (no result: S1P3 antagonist) | S1P4 ag conf inactive | S1P1 agonist inactive
CC(OC(=O)c1cc2sccc2n1C)C(=O)NCc1cccs1 (stereo not given)	S1P4 ag 22 | S1P4 ag conf inactive | S1P1 agonist inactive
O=C1/C(=C/c2ccncc2)CCc2ccccc21	none (no result: INS promoter inh, Hsp70 activator)
Cc1cc(OCCN2CCCCCC2)ccc1[N+](=O)[O-]	S1P4 ag 24 (no result: INS promoter inh) | S1P4 ag conf inactive | S1P1 agonist inactive
Cc1ccc(N/N=C(\C#N)C(N)=S)c(C)c1	S1P4 ag 20 | S1P4 ag conf inactive | S1P1 agonist inactive
COc1ccc(CC(=O)NNS(=O)(=O)c2ccccc2)cc1OC	S1P4 ag 12 | S1P4 ag conf inactive | S1P1 agonist inactive
Cc1cccc(NCC(=O)N/N=C\c2c[nH]c3ccccc23)c1	none (no result: Ins promoter up)
CC(C)CC(=O)NC(c1ccccc1Cl)c1c(O)ccc2ccccc12 (stereo not given)	S1P4 ag 13 (no result: INS promoter inh) | S1P4 ag conf inactive | S1P1 agonist inactive
CC(C)C(=O)NC(=S)Nc1ccccc1C(=O)NC1CCCCC1	S1P4 ag 58 | S1P4 ag conf inactive | S1P1 agonist inactive
CC1(C)Cc2ccccc2C(NN=C2CCCC2)=N1	none (no result: INS promoter inh)
CNC(=O)c1cccnc1Nc1cccc(C(F)(F)F)c1	S1P4 ag 33 (no result: INS promoter inh) | S1P4 ag conf inactive | S1P1 agonist inactive
Cc1cccc(N2CCN(Cc3cn(C)nc3-c3ccccc3F)CC2)n1	none (no result: INS promoter inh)
O=c1c2[nH]c3ccccc3c2ncn1CCCn1ccnc1	none
CN1CCN(c2nc(-c3ccccc3)c3cc(Cl)ccc3n2)CC1	none
COC(=O)c1cc(C(=O)OC)cc(N2C(=O)CC(NNC(=O)c3ccc(C)cc3)C2=O)c1 (stereo not given)	S1P4 ag 29 | S1P4 ag conf inactive | S1P1 agonist inactive
COc1cccc(CNC2CCCc3ccccc32)c1OC (stereo not given)	none (no result: INS promoter inh)
COc1ccc(CN2CCC(N3CCC(C(=O)N4CCOCC4)CC3)CC2)c(F)c1	S1P4 ag 11 (no result: INS promoter inh) | S1P4 ag conf inactive | S1P1 agonist inactive
CCNC(=O)c1c(NC(=O)C2COc3ccccc3O2)sc2c1CCCC2 (stereo not given)	none (no result: S1P3 antagonist)
Cc1cccc(CSCc2ccc(C(=O)NC3CCCC3)o2)c1	none
O=c1cc(N2CCCCC2)nc2n1CCCS2	S1P4 ag 25 (no result: S1P3 antagonist) | S1P4 ag conf inactive | S1P1 agonist inactive
CCOC(=O)n1ccc(C(=O)Nc2ccccc2F)n1	S1P4 ag 16 (no result: INS promoter inh) | S1P4 ag conf inactive | S1P1 agonist inactive
Cc1sc2c(=O)n3c(nc2c1C(=O)NCCCN1CCOCC1)CCCCC3	none (no result: INS promoter inh)
O=C1NC[C@@H](Cc2cccc3ccccc23)N(CC2(c3ccccc3)CC2)C1=O	none (no result: INS promoter inh, S1P4 antag, S1P3 antagonist, S1P4 ag, Hsp70 activator)
O=C(Cn1nnc(-c2cccc(C(F)(F)F)c2)n1)NC1CCCC1	none (no result: INS promoter inh)
Nn1c(=O)[nH]c2c([nH]c3ccccc32)c1=O	none
Cc1nc(Sc2nnnn2C)c2c3c(sc2n1)CCC3	S1P4 ag 11 (no result: INS promoter inh) | S1P4 ag conf inactive | S1P1 agonist inactive
CC(C)OP(=O)(OC(C)C)C(NC(=O)c1ccccc1)C(N)=O (stereo not given)	none (no result: INS promoter inh, Hsp70 activator)
COc1ccc(N2CC(C(=O)NCc3ccccc3)CC2=O)cc1 (stereo not given)	S1P4 ag 32 (no result: INS promoter inh) | S1P4 ag conf inactive | S1P1 agonist inactive
NC(=O)c1cc2ccc(O)cc2oc1=NCc1ccccc1	Ins promoter up 7, S1P4 ag 79 | S1P4 ag conf inactive | S1P1 agonist inactive
O=C(N/N=C/c1cccc(C(F)(F)F)c1)c1cc2c(s1)-c1ccccc1CC2	S1P4 ag 45 (no result: S1P3 antagonist) | S1P4 ag conf inactive | S1P1 agonist inactive
Cc1noc(C)c1S(=O)(=O)N1CCC(C(=O)N2CCN(c3ccc(F)cc3)CC2)CC1	none (no result: S1P3 antagonist)
Nn1cc(-c2ccccc2)nc1SCC(=O)NCC(F)(F)F	S1P4 ag 14 | S1P4 ag conf inactive | S1P1 agonist inactive
C=CCn1c(C)c(C(C)=O)c(N2CCCC2)nc1=S	none
COc1ccc(OC)c(NS(=O)(=O)c2ccc(Cl)nc2)c1	none
CCOC(=O)C1CCN(C(=O)c2c(-c3c(F)cccc3Cl)noc2C)CC1	none
Cc1cccc(CN(C(=S)Nc2c(C)cccc2C)c2cccnc2)c1	S1P4 ag 18 | S1P4 ag conf inactive | S1P1 agonist inactive
COc1ccc2occ(C(=O)c3cccs3)c2c1	S1P4 ag 166 (no result: S1P3 antagonist) | S1P4 ag conf inactive | S1P1 agonist inactive
CC(C)C(NC(=O)c1ccco1)C(=O)OCc1cc([N+](=O)[O-])cc2c1OCOC2 (stereo not given)	none (no result: INS promoter inh)
CCN(CC)c1cc(C)c(C#N)c2nc3ccccc3n12	none (no result: INS promoter inh, Hsp70 activator)
Cn1c(=O)n(C)c2cc(S(=O)(=O)NCCO)ccc21	none (no result: Ins promoter up, S1P3 antagonist)
COc1ccc(NC(=O)Cn2cccc2)c(OC)c1	S1P4 ag 35 (no result: Ins promoter up, INS promoter inh) | S1P4 ag conf inactive | S1P1 agonist inactive
CCOCCN(C(=O)COC)c1cccc(OC)c1	S1P4 ag 26 (no result: S1P3 antagonist) | S1P4 ag conf inactive | S1P1 agonist inactive
O=C(COC(=O)c1ccccc1)NCC1CCCO1 (stereo not given)	none (no result: Ins promoter up)
O=C(Nc1ccc(Cl)cn1)c1ccc([N+](=O)[O-])o1	S1P4 ag 49 (no result: INS promoter inh) | S1P4 ag conf inactive | S1P1 agonist inactive
CCn1c(C)c(C(C)=O)c(N2CCCC2)nc1=S	S1P4 ag 17 (no result: INS promoter inh) | S1P4 ag conf inactive | S1P1 agonist inactive
O=C(Nc1ccc2c(c1)OCO2)N1CCOCC1	none
CC(C)c1ccc(/C=C2\C(=O)N(CCN3CCOCC3)C(=S)N2C)cc1	S1P4 ag 43 (no result: INS promoter inh) | S1P4 ag conf inactive | S1P1 agonist inactive
Cn1c(CNC(=O)OC(C)(C)C)nnc1SCc1c(Cl)cccc1Cl	S1P4 ag 56 (no result: INS promoter inh, Hsp70 activator) | S1P4 ag conf inactive | S1P1 agonist inactive
COc1ccc(/C=N/Nc2nonc2N)cc1	none (no result: S1P3 antagonist)
N#Cc1c(-n2cccc2C=O)sc2c1CCCC2	S1P4 ag 19 (no result: INS promoter inh) | S1P4 ag conf 14 | S1P1 agonist inactive
O=C(Nc1ccc2c(c1)OCO2)N1CCCC1	S1P4 ag 46 | S1P4 ag conf inactive | S1P1 agonist inactive
CCOC(=O)c1cc2ccc(OC(=O)c3ccco3)cc2oc1=O	S1P4 ag 149 | S1P4 ag conf 84 | S1P1 agonist 96

Source: PubChem (several laboratories)
